According to ChEMBL document CHEMBL5724796, “Tm Shift (DSF) assay results for EUbOPEN Chemogenomics Library” (2024):
Non-standard residues stand in square brackets, D forms with d. Residues, ends and D or L forms follow the SMILES beside them. *: point of attachment. Benzoyl(4-tBu) = CC(C)(C)c1ccc(C(=O)*)cc1; Lys(Et2) = CCN(CC)CCCC[C@H](N)C(=O)O; Cbz = O=C(OCc1ccccc1)*; CH2Cl = ClC*; CH2F = FC*

target: Cyclin-dependent kinase 2 (Homo sapiens) (UniProt P24941); conditions: Compound concentration 20.0 uM

Compound | ΔTm [°C]
O=C(NCC1CCOCC1)c1n[nH]cc1NC(=O)c1c(F)cccc1F | 3.53
Oc1ccc(-c2c(-c3ccccc3)nn3c(C(F)(F)F)cc(C(F)(F)F)nc23)cc1 | 0.46
CNC(=O)O[C@H]1COc2ccc(N3CCN(C4COC4)CC3)cc2[C@@H]1NC(=O)c1ccc(F)cc1 | -0.66
CN(CCCCCCNc1ccnc2cc(Cl)ccc12)CCCCCCNc1ccnc2cc(Cl)ccc12 | 0.27
COc1cc(-c2cn(C)c(=O)c3cnccc23)cc(OC)c1CN(C)CC(=O)NCCOCCOCCNc1cccc2c1C(=O)N(C1CCC(=O)NC1=O)C2=O (stereo not drawn) | 0.21
CC(C)c1c(-c2cnn(C(C)(C)C)c2)[nH]c2c(C#N)cnn2c1=O | 0.15
CS(=O)(=O)c1ccc(-c2nnc(C=Cc3nnc(-c4ccc(C#N)cc4)o3)n2-c2ccccc2Cl)nc1 | 0.99
O=C(N1CCCCC1c1ccccc1)n1cc(-c2ccc(-c3cccc(CO)c3)cc2)nn1 (stereo not drawn) | -2.39
CS(=O)(=O)c1ccc(Oc2cc(F)cc(C#N)c2)c2c1C(O)C(F)C2 (stereo not drawn) | 0.01
NS(=O)(=O)c1cc(-c2nnn[nH]2)c(NCc2cccs2)cc1Cl | 1.03
CCn1nc(C2CC2)cc1Nc1nc(C(=O)NC)nc2[nH]c3cc(-c4c(C)noc4C)c(OC)cc3c12 | -0.11
COCCOCCn1nc2c(c1C)-c1c(Cl)ccc3c1c(C)c(C(=O)O)n3CCCOc1cc(cc3c(F)c(Cl)ccc13)CCc1cc(nn1C)CSC2 | -3.85
CN(CC[C@@H](Oc1ccc(-c2ccccc2)cc1)c1ccc(F)cc1)CC(=O)O | -0.22
Cc1ccsc1C(=CCCN1CCC[C@@H](C(=O)O)C1)c1sccc1C | 0.86
O=C1Nc2ccccc2C2(CCN(CC(Cc3ccccc3)Nc3nc4ccc(F)cc4s3)CC2)N1 (stereo not drawn) | -0.52
CCCOc1cccc(Oc2cc3c(cc2NS(=O)(=O)c2cccc(C(=O)NCCOCCOCCOCC(=O)N[C@H](C(=O)N4C[C@H](O)C[C@H]4C(=O)NCc4ccc(-c5scnc5C)cc4)C(C)(C)C)c2)n(C)c(=O)n3C)c1 | -3.98
CN(CCC(Oc1ccc(-c2ccccc2)cc1)c1ccc(F)cc1)CC(=O)O (stereo not drawn) | 1.59

Compound | ΔTm [°C]
C[C@]1(c2nc3c(C(N)=O)cccc3[nH]2)CCCN1 | -0.1
CCN(CC)CCCC[C@H](NC(=O)[C@H](CC(C)C)NC(=O)[C@H](C)NC(=O)[C@H](Cc1ccccc1)NC(=O)c1ccc(C(C)(C)C)cc1)C(=O)N[C@@H](CO)C(=O)OC ({Benzoyl(4-tBu)}-FAL[Lys(Et2)]S-OMe) | -0.26
CN1CC(=O)N2[C@H](c3ccc4c(c3)OCO4)c3[nH]c4ccccc4c3C[C@@H]2C1=O | -0.06
CC(=O)N[C@@H](Cc1ccccc1)C(=O)N[C@@H](CC(C)C)C(=O)N[C@H](C(=O)N[C@@H](CC(=O)O)C(=O)CCl)[C@@H](C)O (Ac-FLTD-CH2Cl) | 0.03
CCOC(=O)Oc1c(OC)cc(C(=O)O[C@H]2C[C@H]3CN4CCc5c([nH]c6cc(OC)ccc56)[C@@H]4C[C@H]3[C@@H](C(=O)OC)[C@@H]2OC)cc1OC | 0.27
COC(=O)CC[C@H](NC(=O)[C@H](C)NC(=O)OCc1ccccc1)C(=O)N[C@H](C(=O)N[C@@H](CC(=O)OC)C(=O)CF)C(C)C (Cbz-AE(OMe)VD(OMe)-CH2F) | -0.09
CCN(c1cc(-c2ccc(CN3CCOCC3)cc2)cc(C(=O)NCc2c(C)cc(C)[nH]c2=O)c1C)C1CCOCC1 | -0.42
Cc1cccc(N/N=C(\C(=O)c2cccs2)C(=O)C(F)(F)F)c1 | 0.44
CCN(CC)c1ccc(C2=NNC(=O)C[C@H]2C)cc1[N+](=O)[O-] | -0.04
CCC(=O)N1CCOc2c(cc(-c3cc(OC)cc(OC)c3)cc2C(=O)N[C@H]2CCCN(C)C2)C1 | 0.57
CCN(C(=O)c1cc(F)ccc1Oc1cncnc1N1CC2(CCN(C[C@H]3CC[C@H](NS(=O)(=O)CC)CC3)CC2)C1)C(C)C | 0.16
C[C@H](NC(=O)c1cn(C2(C#N)CC2)cn1)C(=O)Nc1nc(-c2cccc(-c3ccn(C)n3)c2)cs1 | 0.19
N#Cc1ccc(-c2c3n(c4cccnc24)CCN(C2CC2)C3=O)cc1F | 0.14
CC1(C)Cn2nc(-c3ccc(F)cn3)c(-c3ccnc4[nH]ncc34)c2CO1 | 0.09
O=C(NCCCOc1ccc2[nH]c(=O)ccc2c1)N(C1CC1)[C@@H]1CCCC[C@H]1O | -0.14
CC(C)(C)OC(=O)NCCCCCN(CCc1ccccc1)C(=O)n1cc(-c2ccc(OC(F)(F)F)cc2)nn1 | 0.01
